Assay results taken from PubChem BioAssay (NCATS).
Values without a mark were called inactive. Inconclusive results are not listed. Activity calls are given as the source filed them. Unless noted, the call rests on the fitted dose curve; in most records, active means well fitted curve in either direction with a large enough effect (not every such curve was filed as active); inconclusive means small, poorly fitted or top-dose-only effect, or another doubt; inactive means flat fitted curve, though single readings scatter.

Key:
[1] = target: Lysosomal acid glucosylceramidase (Homo sapiens) (UniProt P04062); assay: Glucocerebrosidase-p2 (AID 348; in the data active means potency below about 10 µM; further: potency means the concentration at half of the fitted maximal effect); conditions: purified GBA, blue fluorogenic substrate, 40 min
Lysosomal acid glucosylceramidase (Homo sapiens), sequence (P04062 whole entry, looked up): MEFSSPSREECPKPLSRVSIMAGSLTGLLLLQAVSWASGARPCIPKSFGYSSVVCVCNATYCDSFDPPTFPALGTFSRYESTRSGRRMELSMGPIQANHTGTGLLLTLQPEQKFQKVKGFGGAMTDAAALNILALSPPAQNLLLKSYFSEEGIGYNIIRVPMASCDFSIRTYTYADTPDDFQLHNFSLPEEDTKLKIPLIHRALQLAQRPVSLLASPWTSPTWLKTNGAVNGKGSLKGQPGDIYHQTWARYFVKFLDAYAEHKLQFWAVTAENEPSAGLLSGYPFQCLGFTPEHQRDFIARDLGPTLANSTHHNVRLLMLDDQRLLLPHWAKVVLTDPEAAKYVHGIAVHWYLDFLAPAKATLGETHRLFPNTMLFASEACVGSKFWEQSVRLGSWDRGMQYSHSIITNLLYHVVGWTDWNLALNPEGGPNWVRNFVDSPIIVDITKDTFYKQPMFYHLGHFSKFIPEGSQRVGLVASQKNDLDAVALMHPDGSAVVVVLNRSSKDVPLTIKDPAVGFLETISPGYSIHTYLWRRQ
Procedure, shortened: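 Compounds titrated from 0.6 nM upwards against 0.2 nM enzyme in pH 5.9 citric acid/KH2PO4, taurocholate, tween-20; blue fluorogenic substrate 80 uM, 40 min room temperature, stopped and read Ex 365/Em 440 for AC50.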

[2] = AP1 Signaling Pathway (AID 357); conditions: ME-180 AP-1-bla reporter, EGF-induced, beta-lactamase ratio, 5 h; at 7.69 µM (top of the series) unless noted;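 further: ME-180 reporter cells stimulated with EGF at its EC50 level; on the % scale 0 is the no-effect control and ±100 the full control effect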
Procedure, shortened: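 First, ME-180 AP-1-bla cells were cultured overnight at 37 °C in low-serum Opti-MEM. Next, titrated compounds with EC50 EGF were incubated 5 hours. Finally, CCF4 was added for 2.5 hours and the 460/530 nm ratio recorded.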

[3] = target: Cytochrome P450 1A2 (Homo sapiens) (UniProt P05177); assay: p450-cyp1a2 (AID 410; calls by dose curve; further: potency means the concentration at half of the fitted maximal effect;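 on activity change, negative = inhibition: -100% = full effect of reference inhibitor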); conditions: recombinant CYP1A2, luciferin-ME demethylation, luminescence; series mostly up to 11.4 µM
Cytochrome P450 1A2 (Homo sapiens), sequence (P05177 whole entry, looked up): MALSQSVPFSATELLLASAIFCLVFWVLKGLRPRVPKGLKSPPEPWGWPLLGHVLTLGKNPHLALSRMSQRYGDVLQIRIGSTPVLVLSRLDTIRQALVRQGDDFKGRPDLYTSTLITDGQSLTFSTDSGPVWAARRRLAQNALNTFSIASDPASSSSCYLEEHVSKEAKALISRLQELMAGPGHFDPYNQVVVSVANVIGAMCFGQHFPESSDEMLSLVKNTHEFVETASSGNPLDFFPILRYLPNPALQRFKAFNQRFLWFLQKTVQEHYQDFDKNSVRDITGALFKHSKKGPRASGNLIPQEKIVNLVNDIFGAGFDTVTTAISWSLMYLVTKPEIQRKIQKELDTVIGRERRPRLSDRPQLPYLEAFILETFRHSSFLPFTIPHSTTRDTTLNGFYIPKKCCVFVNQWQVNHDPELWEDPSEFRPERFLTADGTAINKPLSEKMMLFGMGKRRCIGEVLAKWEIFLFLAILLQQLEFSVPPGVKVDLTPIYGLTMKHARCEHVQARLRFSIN
Procedure, shortened: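 Human CYP1A2 (20nM) demethylated Luciferin-ME at its Km (100uM) in 100mM KPO4. After 10 min compound preincubation, NADPH regeneration ran the reaction 60 min at room temperature. Luciferin was read by luminescence, normalized to 57 uM furafylline.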

[4] = NFAT Signaling Pathway (AID 444); conditions: Jurkat NFAT-bla M1, carbachol, beta-lactamase ratio, 5 h; at 7.69 µM (top of the series) unless noted;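 further: carbachol stimulus at about its EC50 of 1 µM final; on the % scale 0 is the no-effect control and ±100 the full control effect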
Procedure, shortened: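 Jurkat cells with NFAT-driven β-lactamase reporter and co-expressed M1 receptor, stimulated with carbachol (final 1 uM, ~EC50), compound titration, 5 h at 37 °C. CCF4 loaded 1 h at RT; 460/530 nm ratio gave %activity and AC50.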

[5] = Stat Signaling Pathway (AID 446); conditions: ME-180 SIE beta-lactamase reporter, IL-6 stimulated, 5 h; at 7.69 µM (top of the series) unless noted;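 further: ME-180 cervical cancer cells given 40 pM IL-6 alongside compound; SIE-controlled beta-lactamase reporter measured as 460/530 nm FRET emission ratio; on the % scale 0 is the no-effect control and ±100 the full control effect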
Procedure, shortened: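 ME-180 SIE-bla cells; overnight plating; cpd + IL-6 40 pM, 5 h, 37 C; LiveBLAzer 2.5 h RT; 460/530 nm emission ratio. Normalized to 300 pM IL-6 and 125 nM JAK inhibitor controls.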

[6] = target: Glucocorticoid receptor (Homo sapiens) (UniProt P04150); assay: GR-GFP Redistribution (AID 450;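 active means compounds whose dose series gives a full or clear partial fitted curve of increased nuclear translocation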; further: potency means the concentration at half of the fitted maximal effect); conditions: U2OS GR-GFP nuclear translocation, laser cytometry, 2 h
Glucocorticoid receptor (Homo sapiens), sequence (P04150 whole entry, looked up, the tested form may be a part): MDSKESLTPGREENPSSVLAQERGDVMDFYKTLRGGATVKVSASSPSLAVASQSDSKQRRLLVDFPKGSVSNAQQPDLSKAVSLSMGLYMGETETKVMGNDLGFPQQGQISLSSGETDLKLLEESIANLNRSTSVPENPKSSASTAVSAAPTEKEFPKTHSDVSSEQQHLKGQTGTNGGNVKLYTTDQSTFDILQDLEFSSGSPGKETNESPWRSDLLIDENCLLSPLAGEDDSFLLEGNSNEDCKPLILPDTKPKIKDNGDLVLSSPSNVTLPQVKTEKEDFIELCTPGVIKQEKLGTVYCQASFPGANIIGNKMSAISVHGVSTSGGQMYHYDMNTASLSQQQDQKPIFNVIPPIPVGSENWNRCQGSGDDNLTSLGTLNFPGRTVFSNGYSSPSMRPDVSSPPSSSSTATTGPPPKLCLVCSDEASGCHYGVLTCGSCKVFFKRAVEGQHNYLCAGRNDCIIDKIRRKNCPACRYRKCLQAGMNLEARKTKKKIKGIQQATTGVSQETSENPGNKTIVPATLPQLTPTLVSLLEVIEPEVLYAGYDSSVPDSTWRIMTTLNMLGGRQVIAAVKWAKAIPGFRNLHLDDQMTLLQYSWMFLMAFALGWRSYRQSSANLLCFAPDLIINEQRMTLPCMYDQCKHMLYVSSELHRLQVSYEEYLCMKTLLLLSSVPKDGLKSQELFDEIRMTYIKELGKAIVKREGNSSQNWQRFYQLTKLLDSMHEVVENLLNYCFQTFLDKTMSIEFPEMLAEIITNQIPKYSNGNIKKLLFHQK

[7] = target: Glucocorticoid receptor (Homo sapiens) (UniProt P04150); assay: GR-EFC Redistribution (AID 451; calls by dose curve; further: potency means the concentration at half of the fitted maximal effect); conditions: CHO-K1 GR-EFC translocation, beta-gal luminescence, 2 h
Procedure, shortened: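 CHO-K1 cells expressing nuclear EA and GR-ED fragments of b-gal; compounds titrated up to 46 uM final, 2 h at 37 C. GR nuclear translocation read as complemented b-gal luminescence after 1 h RT detection.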

[8] = target: Mitogen-activated protein kinase 10 (Mus musculus) (UniProt Q61831); assay: JNK3 AlphaScreen Assay (AID 530); conditions: JNK3 lysate, c-Jun phosphorylation; series mostly up to 11.4 µM;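 further: kinase came from lysate of stimulated human HepG2 cells; signal reports phosphorylation of biotinylated GST-cJun 1-79 at Ser73 with 10 µM ATP; on the % scale 0 is the no-effect control and ±100 the full control effect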
Procedure, shortened: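 qHTS format: compounds tested as titrations against IL-1beta/TNF-alpha-activated HepG2 lysate JNK3 with biotin-GST-cJun substrate and 10 uM ATP at room temperature. Loss of anti-phospho-cJun AlphaScreen signal indicates inhibition.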

[9] = target: 3',5'-cyclic-AMP phosphodiesterase 4B (Homo sapiens) (UniProt Q07343); assay: qHTS Assay for Inhibitors of PDE-IV (AID 607; active means well fitted activation curve with a large enough effect in the main read-out, with a control signal flat, not every such curve was filed as active; further: % of control where 0% means no effect); conditions: HEK293 ACTOne CNG channel cells, membrane potential fluorescence; series mostly up to 22.9 µM
3',5'-cyclic-AMP phosphodiesterase 4B (Homo sapiens), sequence (Q07343 whole entry, looked up): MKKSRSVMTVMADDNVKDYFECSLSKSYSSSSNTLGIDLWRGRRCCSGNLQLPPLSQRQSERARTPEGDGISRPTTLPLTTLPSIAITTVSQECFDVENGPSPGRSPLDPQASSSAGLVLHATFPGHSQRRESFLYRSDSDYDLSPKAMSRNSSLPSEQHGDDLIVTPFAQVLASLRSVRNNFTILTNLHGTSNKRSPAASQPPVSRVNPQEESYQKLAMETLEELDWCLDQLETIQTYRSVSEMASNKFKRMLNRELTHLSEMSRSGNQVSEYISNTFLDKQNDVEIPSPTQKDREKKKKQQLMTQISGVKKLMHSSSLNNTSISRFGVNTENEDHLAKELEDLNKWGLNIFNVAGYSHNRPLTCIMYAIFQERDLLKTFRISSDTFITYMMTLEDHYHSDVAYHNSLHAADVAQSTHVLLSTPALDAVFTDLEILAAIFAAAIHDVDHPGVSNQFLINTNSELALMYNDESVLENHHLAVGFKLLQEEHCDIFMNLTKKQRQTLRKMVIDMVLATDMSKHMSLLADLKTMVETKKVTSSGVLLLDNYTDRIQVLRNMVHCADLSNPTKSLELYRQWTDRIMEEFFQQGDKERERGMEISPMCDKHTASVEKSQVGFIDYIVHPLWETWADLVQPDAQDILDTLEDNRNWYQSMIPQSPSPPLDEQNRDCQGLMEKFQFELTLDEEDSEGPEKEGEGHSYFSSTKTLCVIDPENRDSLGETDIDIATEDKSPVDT
Procedure, shortened: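 ACTOne HEK293 cells carry a modified cAMP-gated CNG channel and express endogenous PDE4; plated 1000 cells/well, compounds up to 22.9 uM final. Membrane-potential dye fluorescence (ex 535/em 590) was read; parental cells received 10 uM forskolin + 100 uM RO 20-1724.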

[10] = target: Cytochrome P450 2C19 (Homo sapiens) (UniProt P33261); assay: qHTS Assay for Inhibitors and Substrates of Cytochrome P450 2C19 (AID 899; active means well fitted inhibition curve with a large enough effect; further: nearly all actives have a fitted effect of over 60% in size; further: potency means the concentration at half of the fitted maximal effect); conditions: recombinant CYP2C19, luciferin-H EGE luminescence; series mostly up to 11.4 µM
Cytochrome P450 2C19 (Homo sapiens), sequence (P33261 whole entry, looked up): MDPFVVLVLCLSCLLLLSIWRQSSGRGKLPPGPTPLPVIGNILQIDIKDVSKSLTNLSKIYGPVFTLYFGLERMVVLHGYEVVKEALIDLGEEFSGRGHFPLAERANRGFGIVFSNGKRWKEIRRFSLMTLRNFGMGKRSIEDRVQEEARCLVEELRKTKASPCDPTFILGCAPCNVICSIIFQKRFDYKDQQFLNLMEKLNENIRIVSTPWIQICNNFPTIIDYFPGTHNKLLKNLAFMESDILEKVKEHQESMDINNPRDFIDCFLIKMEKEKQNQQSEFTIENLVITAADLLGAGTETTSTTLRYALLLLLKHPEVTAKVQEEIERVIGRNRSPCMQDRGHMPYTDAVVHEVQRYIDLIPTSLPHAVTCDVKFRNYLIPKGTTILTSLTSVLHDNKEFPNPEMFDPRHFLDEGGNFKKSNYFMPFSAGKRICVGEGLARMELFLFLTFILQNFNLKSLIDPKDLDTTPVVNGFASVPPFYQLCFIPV
Procedure, shortened: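 Signal comes from luciferase acting on luciferin released by CYP2C19-mediated hydroxylation of Luciferin-H EGE, 10uM (KM). Assay mix: 5nM enzyme, 50mM KPO4; 60 min at 37C with NADPH regeneration. Data normalized against 57uM ketoconazole.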

[11] = target: Cytochrome P450 2D6 (Homo sapiens) (UniProt P10635); assay: qHTS Assay for Inhibitors and Substrates of Cytochrome P450 2D6 (AID 891; active means well fitted inhibition curve with a large enough effect; further: nearly all actives have a fitted effect of over 60% in size; further: potency means the concentration at half of the fitted maximal effect); conditions: recombinant CYP2D6, luciferin-ME EGE luminescence; series mostly up to 11.4 µM
Cytochrome P450 2D6 (Homo sapiens), sequence (P10635 whole entry, looked up): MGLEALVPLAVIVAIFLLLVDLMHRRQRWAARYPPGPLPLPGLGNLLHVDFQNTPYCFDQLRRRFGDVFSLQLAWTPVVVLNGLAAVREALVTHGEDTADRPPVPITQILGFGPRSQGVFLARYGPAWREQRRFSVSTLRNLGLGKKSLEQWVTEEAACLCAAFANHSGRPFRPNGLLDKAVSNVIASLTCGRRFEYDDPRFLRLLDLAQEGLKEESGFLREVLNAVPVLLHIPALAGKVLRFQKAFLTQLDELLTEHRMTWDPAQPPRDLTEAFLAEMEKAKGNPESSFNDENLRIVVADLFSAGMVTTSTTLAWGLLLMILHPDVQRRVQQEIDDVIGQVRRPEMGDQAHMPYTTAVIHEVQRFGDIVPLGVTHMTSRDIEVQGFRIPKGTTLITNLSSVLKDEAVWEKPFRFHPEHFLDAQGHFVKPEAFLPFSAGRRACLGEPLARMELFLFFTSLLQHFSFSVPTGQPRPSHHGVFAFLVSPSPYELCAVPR
Procedure, shortened: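 Human CYP2D6 (5 nM) with 30 uM Luciferin-ME EGE (at Km) in 100 mM KPO4, compound preincubated 10 min, then NADPH regeneration system for 60 min at room temperature. Luciferin read by luminescence; normalized to 1.43 uM quinidine.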

| Compound | Potency [1] [µM] | activity change, negative = inhibition [2] [%] | Potency [3] | activity change, negative = inhibition [4] [%] | activity, negative = inhibition [5] [%] | Potency [6] [µM] | Potency [7] [µM] | Potency [8] | Potency [9] | Potency [10] | activity change, negative = inhibition [3] | Potency [11] |
| --- | --- | --- | --- | --- | --- | --- | --- | --- | --- | --- | --- | --- |
| c1cncc(CNc2ncn[nH]2)c1 | > 11.4 | 12.7 | inactive | 15.3 | -1.59 | > 46 | > 9.22 | inactive | inactive | inactive |  |  |
| C=CC[C@@H](C(=O)O)c1ccccc1 | > 11.4 | 2.31 | inactive | 9.16 | 8.67 | > 46 | > 9.22 | inactive | inactive | inactive |  |  |
| c1ccc2c(CN3CCN(Cc4c[nH]c5ccccc45)CC3)c[nH]c2c1 | > 11.4 | -5.4 |  | 5.24 | 5.49 | > 46 | > 9.22 | inactive | inactive |  | -18.1% [at 2.29 µM] | 2.51 µM (active) |
| O=C(O)c1cc2ccccc2c(S(=O)(=O)O)c1O | > 11.4 | 2.94 | inactive | 7.56 | 3.56 | > 46 | > 9.22 | inactive | inactive |  |  | inactive |
| Cc1cn([C@H]2C[C@H](O)[C@@H](COC(N)=O)O2)c(=O)[nH]c1=O | > 11.4 | 2.02 |  | 0.228 | 6.97 | > 46 | > 9.22 | inactive | inactive |  | -14.6% [at 2.29 µM] | inactive |
| Oc1c(Br)cc(Br)cc1CN(Cc1cc(Br)cc(Br)c1O)C1CCCCC1 | > 11.4 | 6.04 | 3.16 µM (active) | 5.11 | -17.9 | > 46 | > 9.22 | inactive | inactive | 0.316 µM (active) |  | 0.251 µM (active) |
| O=[N+]([O-])c1cc(Cc2cc([N+](=O)[O-])c3cccnc3c2O)c(O)c2ncccc12 | > 11.4 | 18.2 |  | -16.4 | -1.87 | > 46 | > 9.22 | inactive | inactive | 2.51 µM (active) | -31.1% [at 2.29 µM] |  |
| Cn1c(=O)c2c(nc(C(=N)SCC(=O)O)n2C)n(C)c1=O | > 11.4 | -5.29 | 1.26 µM (active) | 4.58 | -6.13 | > 46 | > 9.22 | inactive | inactive | inactive |  |  |
| O=C(O)CC1(C(=O)O)CCCCC1 | > 11.4 | -1.19 |  | 7.95 | 1.85 | > 46 | > 9.22 | inactive | inactive | inactive | 5.1% [at 2.29 µM] | inactive |
| O=S(=O)(O)c1ccc(N=Nc2ccccc2)cc1 | > 11.4 | -9.23 | inactive | 7.04 | 0.896 | > 46 | > 9.22 | inactive | inactive |  |  | inactive |
| Nc1ccc(S(=O)(=O)NCc2nccs2)cc1 | > 11.4 | -6.48 |  | 7.98 | -1.21 | > 46 | > 9.22 | inactive | inactive | 0.0794 µM (active) | -10.5% [at 2.29 µM] |  |
| Nc1c(S(N)(=O)=O)cc(S(N)(=O)=O)cc1S(N)(=O)=O | > 11.4 | 2.78 | inactive | 7.97 | 1.94 | > 46 | > 9.22 | inactive | inactive | inactive |  |  |
| OC[C@@H]1O[C@@H](O)[C@H](N=Cc2ccc3c(c2)OCO3)[C@@H](O)[C@@H]1O | > 11.4 | 5.99 |  | 3.26 | 2.95 | > 46 | > 9.22 | inactive | inactive | inactive | -24.4% [at 2.29 µM] |  |
